Experiment: inhibition of PEG-3 promoter-driven reporter – cell-based, HeLa, luciferase, CREF/GAPDH counter-screen panel, dose response (AID 624167)
Details: CREF/GAPDH counter-screens; run 1, dose range 1, at 100 µM (top of the series)

| Structure (SMILES) | inhibition [%] |
| --- | --- |
| CC(/C=C/c1ccccc1)=N/NC(=O)c1cc([N+](=O)[O-])cc([N+](=O)[O-])c1 | 5.41 |
| CN(C)S(=O)(=O)c1ccc(-c2csc(N/N=C/c3ccc(O)cc3)n2)cc1 | 91.3 |
| CN(C)c1ccc(C=c2c3ccccc3n3c2cc(-c2ccccc2)[n+]3C)cc1 | 99.9 |
| COC(=O)C1C=CC(OC2OC(COC(C)=O)C(OC(C)=O)C(OC(C)=O)C2OC(C)=O)n2c(=O)n(-c3ccccc3)c(=O)n21 (stereo not drawn) | 94.9 |
| Cc1cc(Br)ccc1NC(=O)CNC(=O)Cn1ncc(Cl)c(Cl)c1=O | 98.5 |
| COc1ccc(NC(=O)c2cc(-c3ccccn3)nc3ccccc23)cc1S(=O)(=O)N(C)C | 48.4 |
| COc1ccc(C(NC(=O)C(C)C)c2ccc3cccnc3c2O)cc1 (stereo not drawn) | 31.4 |
| COc1cc(CNCCCN2CCOCC2)cc(Br)c1OCc1ccc(Cl)cc1 | 99.6 |
| O=C(O)c1ccc(N/N=C/c2ccc(OC(=O)c3cccc(Cl)c3)cc2)cc1 | 96.4 |
| CC(C)(C)c1ccc(Cn2c(=O)cnc3ccccc32)cc1 | 88.2 |
| COc1cc(C(=O)N/N=C(\c2ccccc2)c2ccccn2)cc(OC)c1OC | 20 |
| COC1CC(C)C(OC)c2cc(O)cc(c2O)NC(=O)C(C)=CC=CC(C)C(OC(N)=O)C(C)=CC(C)C1OC (stereo not drawn) | 87.1 |
| CCOc1cccc(/C=N/NC(=S)Nc2cc(S(=O)(=O)N3CCOCC3)ccc2N2CCOCC2)c1O | -13.9 |
| O=c1c2ccccc2sc2nc(CCl)nn12 | 100 |
| COc1cccc2c1C(=O)c1c(O)c3c(c(O)c1C2=O)CC(O)(C(C)=NNC(=O)c1ccc(Cl)c(Cl)c1)CC3OC1CC(N)C(O)C(C)O1 (stereo not drawn) | 92 |
| Cc1ccc(OCC(=O)c2cc(C)n(-c3ccccc3)c2C)c([N+](=O)[O-])n1 | 73 |
| CCCC(=O)NC(c1ccc(OC)cc1)c1ccc2cccnc2c1O (stereo not drawn) | 67.4 |

| Structure (SMILES) | inhibition [%] |
| --- | --- |
| CCCCC(=O)NC(c1ccccc1)c1ccc2cccnc2c1O (stereo not drawn) | 47.5 |
| C=CCn1c(COc2ccccc2)nnc1SC(C)C(=O)N/N=C/c1cc(Cl)ccc1O (stereo not drawn) | 65 |
| Cc1ccc(C)c(S(=O)(=O)N2CCN(c3ncnc4sccc34)CC2)c1 | 62.6 |
| N=c1n(CC(=O)c2ccc([N+](=O)[O-])cc2)c2ccccc2n1Cc1ccc(Cl)cc1 | 86 |
| CN1C/C(=C/c2ccccc2[N+](=O)[O-])C(=O)/C(=C\c2ccccc2[N+](=O)[O-])C1 | 50.1 |
| CN(C(=O)COC(=O)/C=C/c1cccc([N+](=O)[O-])c1)C1CCS(=O)(=O)C1 (stereo not drawn) | 26 |
| CC(=O)NC(c1ccc(Cl)cc1Cl)c1ccc2cccnc2c1O (stereo not drawn) | 55.7 |
| CC(C)(C)c1ccc(Oc2ccc(N)cc2)cc1 | 90.1 |
| O=C(/C=C/c1ccc(Cl)c([N+](=O)[O-])c1)c1ccc(O)cc1 | 100 |
| COc1cc(Nc2c3ccccc3nc3ccccc23)cc(OC)c1OC | 95.9 |
| Cc1cccc(OCC(=O)NCC(=O)N/N=C/c2cc(Br)cc(Br)c2O)c1 | 67.3 |
| O=C(N/N=C/c1ccc(Cl)c([N+](=O)[O-])c1)c1cc(-c2ccc3c4c(cccc24)CC3)n[nH]1 | 75.4 |
| O=C(Nc1ccc(Cc2ccncc2)cc1)c1ccc([N+](=O)[O-])o1 | 88.7 |
| CC(C)CCCCCCCCCCCCC(=O)NCC(=O)NC1C(O)C(O)C(Nc2ncnc3nc[nH]c23)OC1C(O)CO (stereo not drawn) | 94.6 |
| C(=N\Nc1ccc2ccccc2n1)/c1ccc2c(c1)OCCO2 | 99.5 |
| Cc1ccc(/C=C2\SC(=S)N(CCCC(=O)Nc3ccccn3)C2=O)cc1 | 80.2 |

— PubChem BioAssay AID624167 (Sanford-Burnham Center for Chemical Genomics, 2012)
